High-throughput results from PubChem BioAssay.
The list is not random: actives were taken first. Their share in the collection is about 12%.
JMJD2A Tudor inh – blocks the human JMJD2A Tudor domain | Potency, µM (doses to about 114 µM), inactives show at the top dose activity change, negative = inhibition, usual class: inhibitors | AlphaScreen JMJD2A-Tudor / H3K4me3 peptide binding | hit rate 4.4% among 390,000; note: potency is the fitted concentration of half-maximal effect; % is set by controls: 0 for no effect and ±100 for the full control effect; nearly all actives have a fitted effect of over 50% in size
G9a inh – blocks human histone lysine methyltransferase G9a | Q96KQ7 | G9a H3K9 monomethylation, AlphaScreen, 2 h | Potency, µM (doses to about 102 µM), for the others: at the top dose activity, negative = inhibition, usual class: inhibitors | hit rate 8.8% among 350,000 | AID 504332; note: potency is the fitted concentration of half-maximal effect; % is set by controls: 0 for no effect and ±100 for the full control effect; nearly all actives have a fitted effect of over 75% in size
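Methyltransferase reactions run at room temperature for 2 h (20 nM enzyme, 500 nM biotin-H3K9 peptide, 20 uM SAM) after a 15 min compound preincubation; product detected by AlphaScreen beads and anti-H3K9me1 antibody.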
BAZ2B block – inhibitors of human BAZ2B bromodomain. hit rate 4.4% among 360,000. Potency, µM (series often up to 114 µM), for inactives: top-dose activity change, negative = inhibition, hits mostly inhibitors. AlphaScreen BAZ2B-H3K14Ac peptide displacement. Q9UIF8. AID 504333; note: potency is the fitted concentration of half-maximal effect; % is set by controls: 0 for no effect and ±100 for the full control effect; nearly all actives have a fitted effect of over 60% in size
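AlphaScreen displacement: compounds (up to 110uM) incubated 30 min at room temperature with a preformed 50 nM BAZ2B/50 nM biotinylated H3K14Ac peptide complex in PBS pH 7.4 with Tween-20. Donor and acceptor beads at 10 ug/mL final added, 20 min light-protected before reading.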
PLK1 PBD inh – inhibitors of human PLK1 polo-box domain binding; P53350; Plk1 PBD binding of FITC phosphopeptide, fluorescence polarization; Potency, µM, inactives show max response, negative = inhibition, usual class: inhibitors; hit rate 2.8% among 360,000; note: potency is the fitted concentration of half-maximal effect; series mostly up to about 57 µM; % is set by controls: 0 for no effect and ±100 for the full control effect; nearly all actives have a fitted effect of over 65% in size
PI5P4K alpha inh – inhibitors of human PI5P4K alpha; P48426; PI5P4Kalpha enzyme, ADP-Glo luminescence, 60 min; hits give low values; max response, %; hit rate 1.2% among 330,000; AID 652105; active = max response of -50% or lower; inconclusive = between -30% and -50%; inactive = -30% or higher; note: value at the top dose of about 77 µM; % is set by controls: 0 for no effect and ±100 for the full control effect
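PI5P4Kalpha ADP-Glo assay; 5 microM ATP final; 60 min RT reaction; HEPES pH 7.4/EGTA/CHAPS, 5% DMSO; controls lacking substrate or enzyme; luminescent end-point.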
HP1b binding inh – HP1-beta chromodomain-methylated histone interaction inhibition; hit rate 0.56% among 390,000; P83916; Potency, µM (top dose mostly 114 µM), inactives show at the highest dose activity change, negative = inhibition, actives largely listed as inhibitors; AlphaScreen HP1-beta / biotin-H3K9me3 peptide binding; AID 540317; note: potency is the fitted concentration of half-maximal effect; nearly all actives have a fitted effect of over 70% in size
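HP1-beta protein (50 nM final) preincubated 30 min at room temperature with biotinylated H3(1-18)K9me3 peptide (50 nM) in PBS pH 7.4, 0.01% Tween-20, then compound added for 30 min. AlphaScreen streptavidin donor/nickel chelate acceptor beads (10 ug/mL final), 30 min dark, luminescence read.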
An asterisk follows results filed as active; ? = inconclusive; . = no result shown; [ ] = another dose, or the depositor's remark. Unless noted, calls come from the whole dose curve; as a rule, active = well fitted curve in the direction sought with a large enough effect; inconclusive = small, poorly fitted or top-dose-only effect, or another doubt; inactive = no such curve, though single readings can be large; an effect the other way counts as inactive or inconclusive.

SMILES	JMJD2A Tudor inh	G9a inh	BAZ2B block	PLK1 PBD inh	PI5P4K alpha inh	HP1b binding inh
Cc1cccc(N2CCN(c3nc4ccc(C(=O)c5ccccc5)cc4n4cnnc34)CC2C)c1 (configuration not stated)	-11.4%	?	-19.0%	.	.	29.0%
Cc1ccccc1-n1nc(CO)c(C(=O)NCC(c2ccccc2)c2ccccc2)n1	3.1%	20.1%[59 µM]	12.4%	.	.	63.0%
Fc1ccc(NC(=S)N2CCCc3ccccc32)cc1	-26.1%	39.8µM*	?	-18.3%	-2.1	-17.4%
O=C(c1ccco1)N(CCC(c1ccccc1)c1ccco1)Cc1ccco1 (configuration not stated)	22.4µM*	?	28.2µM*	?	-66.2*	?
O=C(NC1CCCCCCC1)c1cc(-c2ccccn2)nc2ccccc12	?	27.2%	-12.7%	26.7µM*	-28.6	5.1%
CC(=O)C1=C(C)OC(N)=C(C#N)C1c1cc([N+](=O)[O-])ccc1Cl (configuration not stated)	-19.3%	.	-9.8%	-14.5%	-3.9	34.7%
COc1cccc(C2C(C#N)=C(N)N(N(C)C)C3=C2C(=O)CCC3)c1 (configuration not stated)	-16.0%	-3.4%	3.2%	-3.1%	-7.6	34.6%
Cc1cc(NC(=O)CSc2nnc3ccc(-c4ccc(F)cc4)nn23)no1	-14.8%	50.1µM*	-7.4%	5.2%	1.4	-1.0%
O=C1N(O)C2(C=CCCC2)/C(=N\O)C12CCCCC2 (configuration not stated)	-11.5%[11.4 µM]	0.5%[59 µM]	.	29.9µM*	-0.4	-2.4%
Cc1ccccc1C(=O)c1cccn1CC(=O)NCC1CCCO1 (configuration not stated)	-15.9%	44.7µM*	7.9%	-4.9%	1.1	23.6%
NC(N)=NCCCC(NC(=O)C(N)Cc1ccc(O)cc1)C(=O)O (configuration not stated)	.	-48.4%[2.33 µM]	.	.	.	.
COc1ccccc1NC(=O)c1c(NCc2ccc(C)o2)sc2c1CCC(C)C2 (configuration not stated)	?	8.91µM*	-32.6%	.	.	-5.5%
CN(Cc1ccccc1)c1oc(COc2ccccc2F)nc1C#N	?	28.2µM*	28.2µM*	?	1.5	-23.4%
CCCn1cc([C@@H]2C[C@H]3CN(Cc4cccc(Cl)c4)C(=O)[C@]34CCCN24)c(C)n1	-17.4%	14.6%	-13.3%	-1.3%	0.5	12.6%
COc1ccc(Nc2oc(COc3ccc(C)cc3)nc2C#N)cc1	89.1µM*	?	?	-0.7%	4.1	-35.1%
CC(c1ccccc1)C1C(C#N)=C(N)OC2=C1C(=O)CCC2 (configuration not stated)	7.5%	.	10.3%	-5.2%	-12.1	27.4%
CCN(CC)c1ccc(/C=N/N2CCN(Cc3ccccc3Cl)CC2)c(O)c1	31.6µM*	11.2µM*	10µM*	-3.4%	-1.8	?
Cc1onc(C(=O)Nc2sc3c(c2C#N)CCCC3)c1[N+](=O)[O-]	-20.0%	44.7µM*	-64.8%	26.7µM*	-3.8	-7.5%
COc1cccc(C(=O)NCc2nnc(SCC(=O)Nc3nccs3)n2-c2ccccc2)c1	-7.0%	5.5%[59 µM]	-3.7%	-5.1%	2.2	30.3%
CCCn1c(=S)[nH]c2cc(C(=O)NCC3CCCO3)ccc2c1=O (configuration not stated)	-1.4%	10µM*	-7.6%	0.1%	0.8	50.9%
Cc1cc(-c2csc(NC(=O)c3ccc(C#N)cc3)n2)c(C)n1Cc1ccccc1	-26.0%	44.7µM*	7.8%	-10.3%	-20.5	28.6%
CCOc1cc(C2Nc3cccc4cccc(c34)N2)ccc1O	-33.1%	10µM*	?	-29.3%	.	-34.5%
Cc1cc(N=CC2=C(O)CC(C)(C)CC2=O)no1	79.4µM*	-25.8%[59 µM]	.	-3.6%	3.2	30.7%
C/C(=N\NC(=S)NCCc1ccccc1)c1cccs1	?	?	35.5µM*	-23.3%	32.1	?
Cc1cc(C)nc(-n2nc(C)c3c2N(Cc2ccccc2F)C(=O)CC3c2ccc(Cl)cc2)n1 (configuration not stated)	-27.2%	-11.2%[59 µM]	?	.	.	65.2%
SMILES	JMJD2A Tudor inh	G9a inh	BAZ2B block	PLK1 PBD inh	PI5P4K alpha inh	HP1b binding inh
CC(C)(C)OC(=O)N1CC23CC(c4ccc(F)cc4)C(CC2S1(=O)=O)O3 (configuration not stated)	-7.6%	.	.	.	.	21.1%
COc1ccc(C(CC(=O)NCc2ccc(Cl)cc2)N2Cc3ccccc3C2=O)cc1OC (configuration not stated)	-3.8%	1.3%[59 µM]	-19.6%	.	.	39.4%
COC(=O)c1ccc(NC(=O)COc2coc(CN3CCc4ccccc43)cc2=O)cc1	-10.3%	-5.0%	?	-0.1%	?	24.5%
C=CCCN(C(C)C(=O)OC)S(=O)(=O)c1ccccc1Br (configuration not stated)	2.1%	.	.	.	.	61.3%
COc1cc(-c2noc(-c3ccc(N4CCN(C)CC4)c([N+](=O)[O-])c3)n2)cc(OC)c1OC	-9.9%	?	-30.8%	.	.	73.8%
CSc1cccc(NC(=O)NNC(=O)C2CCN(S(=O)(=O)N(C)C)CC2)c1	-13.5%	50.7%	-3.5%[57.1 µM]	-14.3%	2.6	35.1%
O=C(Nc1cccc(C(F)(F)F)c1)c1cccc(NS(=O)(=O)c2ccc(O)c(C(=O)O)c2)c1	56.2µM*	?	-17.7%	-27.6%	-13.7	-0.8%
O=C(NNc1nc2ccccc2s1)Nc1ccccc1	-21.2%	1.8%[59 µM]	-33.8%	-12.6%	-5.6	21.5%
Cc1cc(C(c2cc(C)c(N)c(C)c2)c2ccco2)cc(C)c1N	79.4µM*	.	.	-26.6%	-2.6	79.4µM*
Cc1cccc2sc(N(CCN(C)C)C(=O)c3ccc4ccccc4c3)nc12	?	39.8µM*	?	8.4%	5.7	-10.4%[57 µM]
Cc1ccc2c(c1)c1c3n2CCN(CC(N)=O)C3CCC1 (configuration not stated)	-6.2%	.	23.8%	-9.2%	2.2	21.2%
CCCCCc1c(-c2ccc(OC)cc2)ncn1CCc1ccccc1OC	.	.	.	-3.2%	8.5	.
CC(=O)Nc1ccc(C(=O)OCC(=O)NCc2ccc3c(c2)OCO3)cc1	-5.5%	.	.	6.2%	3.0	35.3%
CC#C[C@]1(O)CC[C@H]2C3CCC4=CC(=O)CCC4=C3[C@@H](c3ccc(N(C)C)cc3)C[C@@]21C (some centres not stated)	.	2.82µM*	.	.	.	.
CCCC[C@@H]1CNCCN1CCc1cc(C(F)(F)F)cc(C(F)(F)F)c1	-24.8%	-4.1%[12.7 µM]	-8.6%	-1.9%	5.8	46.7%
